The values below come from PubChem BioAssay AID652154 (Broad Institute, 2013).

What is called inhibition is the change of the read-out against control, counted positive when it falls.

The whole screen tested about 360,000 compounds, of which about 4,200 (1.2%) were called active.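 Rule for the calls: active = mean replicate inhibition at least 60% with every replicate also reaching 60%; inconclusive = only one of the two criteria is met; inactive = mean below 60% and not all replicates reaching 60%.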 Many of the other results were omitted from the sample, so actives are more common in it than they were.

The nature of this experiment: PAX8 transcriptional activity inhibition in RMG-I – RMG-I cells, luciferase, single concentration, primary screen (AID 652154).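 Note: luciferase light reporting Pax8 driven TPO promoter activity; plate controls were median of neutral control wells for no effect and mitoxantrone controls for full effect.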 Conditions: RMG-I TPO-luciferase reporter, SteadyGlo, 24 h; at 12.6 µM; hits give high values.
On to `Cc1ccc(C(=O)Oc2ccc(C(=S)N3CCOCC3)cc2)cc1`, for which the inhibition was -7.47% (inactive).

For `CO[C@H]1CN(C)C(=O)c2ccc(NC(=O)Nc3c(C)noc3C)cc2OC[C@@H](C)NC[C@H]1C`, the inhibition was -5.2% (inactive).

Regarding `CCOC(=O)Nc1ccc2c(c1)N(C(=O)CN1CCN3CCCC3C1)c1ccccc1CC2` (stereo unspecified), the inhibition is -14.6% (inactive).

`COc1cccc(S(=O)(=O)N[C@H]2CC[C@H](CC(=O)NC3CCC3)O[C@H]2CO)c1`: the inhibition is -7.93% (inactive).

On to `CN1C(=O)c2cc(NC(=O)c3ccc(F)cc3)ccc2OC[C@H]2O[C@H](CC(=O)N3CCOCC3)CC[C@@H]21`, for which the inhibition is -0.681% (inactive).

Take `C[C@@H]1CN([C@@H](C)CO)C(=O)Cc2cc(NC(=O)Cc3ccccc3)ccc2O[C@@H]1CN(C)Cc1ccc2c(c1)OCO2`: the inhibition was 13.6% (inactive).

On to `C=CCC[C@H](Cc1ccc(F)cc1)C(=O)OC[C@H](C)NC(=O)[C@H](CC=C)CC(=O)N(CCO)Cc1ccccc1`, for which the inhibition is 23.7% (inactive).

As for `O=C(NNc1ccccc1Cl)C(O)(c1cccc(C(F)(F)F)c1)c1cccc(C(F)(F)F)c1`, the inhibition was 66.8% (active).

`CC(C)NC(=O)Nc1ccc2c(c1)C(=O)N([C@H](C)CO)C[C@H](C)[C@H](CN(C)Cc1ccc(C(=O)O)cc1)OCCCC[C@@H](C)O2`: the inhibition was 2.34% (inactive).

Regarding `COc1ccc(/C=C/C(=O)OCC(=O)NCc2cccs2)cc1OC`, the inhibition was 72.7% (active).

For the compound `CCCC#Cc1ccc([C@H]2[C@@H](CO)N3CCCCN(S(=O)(=O)Cc4ccccc4)C[C@H]23)cc1`, the inhibition was 86.5% (active).

As for `CC(C)NC(=O)N(C)C[C@H]1OCCCC[C@H](C)Oc2ccc(NC(=O)Nc3ccc(C(F)(F)F)cc3)cc2C(=O)N([C@H](C)CO)C[C@@H]1C`, the inhibition was 93.7% (active).

In the case of `Cc1oc2c(c1C(=O)N1CCOCC1)C(=O)c1ccccc1C2=O`, the inhibition is 83.3% (active).

Take `CCCN1C[C@@H](C)[C@@H](OC)CN(C)C(=O)c2cc(NC(=O)Nc3cccc(F)c3)ccc2OC[C@@H]1C`: the inhibition is 13.5% (inactive).

With `COc1cccc(CNC(=O)C[C@H]2CC[C@@H](NC(=O)C3CCC3)[C@@H](CO)O2)c1`, the inhibition is -6.76% (inactive).

As for `O=C(OCC(=O)N1CCN(C(=O)c2ccco2)CC1)c1ccc(Cl)c(Cl)c1`, the inhibition is 6.78% (inactive).

Turning to `CCOc1ccc(/C=C/C(=O)N(CC)CC(=O)NCc2cccs2)cc1OC`, the inhibition was 10.8% (inactive).

Consider `COCC(=O)Nc1ccc2c(c1)OC[C@@H](C)N(C(=O)CC1CC1)C[C@@H](C)[C@@H](OC)CN(C)C2=O`, for which the inhibition is -0.715% (inactive).

`CO[C@H]1O[C@H](CO)[C@@H](OC(=O)Nc2ccc(C(F)(F)F)cc2)[C@H](OC(=O)Nc2ccc3c(c2)OCO3)[C@H]1OC(=O)Nc1ccc2c(c1)OCO2`: the inhibition is 72.5% (active).

Take `C[C@@H]1CCCCO[C@H](CN(C)S(=O)(=O)c2ccc(F)cc2)[C@H](C)CN([C@@H](C)CO)C(=O)c2cc(NS(=O)(=O)c3ccccc3)ccc2O1`: the inhibition was 3.05% (inactive).

Regarding `C[C@@H]1CCCCO[C@H](CN(C)S(=O)(=O)c2ccc(Cl)cc2)[C@H](C)CN([C@@H](C)CO)C(=O)c2cc(NS(=O)(=O)c3cccs3)ccc2O1`, the inhibition is 35.2% (inactive).

Turning to `C/C=C/c1ccc2c(c1)O[C@@H](CN(C)CC1CCOCC1)[C@@H](C)CN([C@H](C)CO)S2(=O)=O`, the inhibition is -8.71% (inactive).

Turning to `CC[C@]1(O)C[C@@H]2CN(CCc3c([nH]c4ccccc34)[C@@](C(=O)OC)(c3cc4c(cc3OC)N(C)[C@H]3[C@@](O)(C(=O)OC)[C@H](OC(C)=O)[C@]5(CC)C=CCN6CC[C@]43[C@@H]65)C2)C1`, the inhibition is 94.6% (active).

On to `COc1ccc2c3c([nH]c2c1)[C@H](CO)N(C(=O)C1CCCCC1)CC31CCN(C(=O)c2ccncc2)CC1`, for which the inhibition was 3.94% (inactive).

For `COC(=O)[C@@]1(Cc2ccc(F)cc2)[C@H]2c3cc(C(=O)N(C)C)n(CCc4c[nH]c5ccc(OC)cc45)c3C[C@H]2CN1C(=O)c1ccccc1`, the inhibition was -3.55% (inactive).

As to `CCCNC(=O)C[C@H]1CC[C@H]2[C@@H](COc3ccc(NC(=O)Nc4c(C)noc4C)cc3C(=O)N2C)O1`, the inhibition was -6.6% (inactive).

In the case of `CC(C)NC(=O)N(C)C[C@H]1OCCCC[C@H](C)Oc2ccc(NS(=O)(=O)c3cccs3)cc2C(=O)N([C@H](C)CO)C[C@@H]1C`, the inhibition was -10.4% (inactive).

Turning to `O=C(C[C@@H]1CC[C@H](NS(=O)(=O)c2cccc(F)c2)[C@H](CO)O1)N1CCCCC1`, the inhibition is 2.78% (inactive).

Take `Cc1ccc(-c2nc3ccc(Cl)cn3c2Cc2ccccc2)cc1`: the inhibition is -103% (inactive).

Take `Fc1ccc(/C=N/n2c(COc3ccccc3)n[nH]c2=S)cc1`: the inhibition was -9.55% (inactive).

Consider `O=C(c1ccccc1)N1CCN(c2cc(-c3ccccc3)nc3cc(-c4cccc(Cl)c4)nn23)CC1`, for which the inhibition is 40.2% (inactive).

Regarding `CCC(=O)Nc1ccc2c(c1)C(=O)N(C)C[C@H](OC)[C@H](C)CN(CCC(F)(F)F)[C@H](C)CO2`, the inhibition is -9.12% (inactive).

On to `C[C@@H]1CCCCO[C@H](CN(C)Cc2ccncc2)[C@H](C)CN([C@H](C)CO)C(=O)c2cc(NC(=O)Nc3ccccc3)ccc2O1`, for which the inhibition was 18.7% (inactive).

On to `Cc1cccc(NC(=O)CCN2CC(C)CC(C)C2)c1` (stereo unspecified), for which the inhibition is 2.21% (inactive).

With `O=C(C[C@@H]1CC[C@@H]2[C@H](COC[C@H](O)CN2C(=O)c2ccncc2)O1)NCc1cc(F)cc(F)c1`, the inhibition is -12.3% (inactive).

For `Cc1nn(CC(=O)Nc2ccc(N(C)C)cc2)c(C)c1[N+](=O)[O-]`, the inhibition is 13.9% (inactive).

Turning to `C[C@@H]1CN([C@H](C)CO)C(=O)c2cc(NS(=O)(=O)c3ccccc3)ccc2O[C@@H](C)CCCCO[C@H]1CN(C)S(=O)(=O)c1ccc(Cl)cc1`, the inhibition was 73.3% (active).

For `O=C(NCc1ccncc1)c1ccc(NS(=O)(=O)c2cccc([N+](=O)[O-])c2)cc1`, the inhibition is -1.39% (inactive).

With `Cc1ccccc1S(=O)(=O)NCC[C@@H]1CC[C@H](NC(=O)C2CCC2)[C@@H](CO)O1`, the inhibition was 6.58% (inactive).

Consider `C[C@@H]1CCCCO[C@H](CN(C)S(=O)(=O)c2ccccc2)[C@@H](C)CN([C@@H](C)CO)C(=O)c2cc(NS(=O)(=O)c3ccccc3)ccc2O1`, for which the inhibition was 0.573% (inactive).

On to `C[C@H](CO)N1C[C@H](C)[C@H](CN(C)CC2CC2)Oc2cc(-c3ccc(F)cc3)ccc2S1(=O)=O`, for which the inhibition was -2.31% (inactive).

As for `C[C@H]1CCCCO[C@H](CN(C)C)[C@@H](C)CN([C@@H](C)CO)C(=O)c2cc(NC(=O)CCCN(C)C)ccc2O1`, the inhibition was -13.7% (inactive).

Turning to `Cc1ccc(-c2ccc3c(c2)O[C@H](CN(C)C(=O)CC2CC2)[C@@H](C)CN([C@H](C)CO)S3(=O)=O)cc1`, the inhibition is 11.8% (inactive).

On to `C[C@H]1CN([C@@H](C)CO)S(=O)(=O)c2ccc(C#Cc3ccccc3F)cc2O[C@@H]1CN(C)C(=O)c1ccc2c(c1)OCO2`, for which the inhibition is 72.5% (active).

On to `COc1ccccc1S(=O)(=O)N(C)C[C@H]1Oc2cc(C#CCC3CCCC3)ccc2S(=O)(=O)N([C@@H](C)CO)C[C@H]1C`, for which the inhibition is 77.3% (active).

As for `COc1ccccc1NC(=O)N1CC(=O)N2[C@@H](CO)[C@H](c3ccc(C#CC4CC4)cc3)[C@@H]2C1`, the inhibition was -15.3% (inactive).

`C=CC[C@H](CC(=O)NCCO)C(=O)N[C@@H](COC(=O)[C@@H](CC=C)Cc1ccc(F)cc1)Cc1c[nH]c2ccccc12`: the inhibition is 8.97% (inactive).

Regarding `Cn1c(=O)c2c(-c3cccc(Br)c3)c(C#N)c(N)nc2n(C)c1=O`, the inhibition is 4.92% (inactive).

As to `C[C@H](CO)N1C[C@H](C)[C@@H](CN(C)Cc2ccncc2)Oc2ccc(NS(=O)(=O)c3ccc(Cl)cc3)cc2CC1=O`, the inhibition was 20.9% (inactive).

As for `C[C@@H]1CN([C@H](C)CO)C(=O)c2cc(NC(=O)c3ccncc3)ccc2O[C@@H]1CN(C)C(=O)Nc1ccc(F)cc1`, the inhibition is -12.7% (inactive).

As for `C[C@H](CO)N1C[C@H](C)[C@H](CN(C)C(=O)Nc2ccc3c(c2)OCO3)Oc2ccc(NS(=O)(=O)c3ccc(Cl)cc3)cc2CC1=O`, the inhibition was -20.9% (inactive).

For `Brc1ccc(COCCc2cn(Cc3ccccc3)c3ccccc23)cc1`, the inhibition is -11.9% (inactive).

Take `COc1ccccc1NC(=O)N1CC(=O)N2[C@H](CO)[C@H](c3ccc(C#Cc4ccccc4)cc3)[C@H]2C1`: the inhibition is -18.8% (inactive).

For the compound `CCCNC(=O)Nc1ccc2c(c1)OC[C@@H](C)N(CCC)C[C@H](C)[C@@H](OC)CN(C)C2=O`, the inhibition was -2.35% (inactive).

As for `CN1C[C@H](O)COC[C@H]2O[C@H](CC(=O)NC3CCC3)CC[C@@H]21`, the inhibition is -17.3% (inactive).

Turning to `COc1ccc(C[C@@H]2CCc3cnnn3COC[C@H](c3ccccc3)NC2=O)cc1`, the inhibition is 1.19% (inactive).

For the compound `CC(=O)N1CCCCN2[C@H](CO)[C@H](c3ccc(-c4ccccc4)cc3)[C@@H]2C1`, the inhibition is 8.11% (inactive).

Turning to `C[C@H]1CN([C@@H](C)CO)C(=O)c2cccc(NC(=O)Nc3ccc(C(F)(F)F)cc3)c2O[C@H]1CN(C)C(=O)NC1CCCCC1`, the inhibition is 92.2% (active).

Take `COc1ccc(C(=O)NC(=S)NNC(=O)c2c(-c3ccccc3)noc2C)cc1`: the inhibition is 103% (active).

For `COc1ccc(CN2[C@H](CO)[C@@H]3c4ccccc4N(C(=O)C4CC4)C[C@@H]32)cc1`, the inhibition is 5.67% (inactive).

Consider `CCN1CCN(CCNC(=O)c2ccc(/C=C3/Sc4ccccc4N(Cc4cccc(C)c4)C3=O)cc2)CC1`, for which the inhibition was 84.9% (active).

In the case of `CN(C)CC#Cc1ccc([C@@H]2[C@H](CO)N3C(=O)CN(C(=O)Cc4cccnc4)C[C@@H]23)cc1`, the inhibition is 17.8% (inactive).

As to `O=C(C[C@@H]1CC[C@H]2[C@@H](COC[C@@H](O)CN2Cc2nccs2)O1)NCc1ccc(-c2ccccc2)cc1`, the inhibition is 23% (inactive).

On to `Cc1ccc(S(=O)(=O)N(C)C[C@@H]2Oc3cc(C4=CCCC4)ccc3S(=O)(=O)N([C@@H](C)CO)C[C@@H]2C)cc1`, for which the inhibition was 36.4% (inactive).

As to `C[C@H]1CN([C@@H](C)CO)C(=O)c2c(c3ccccc3n2C)-c2ccccc2CO[C@@H]1CN(C)Cc1ccc2c(c1)OCCN2C`, the inhibition was -18% (inactive).

In the case of `O=C(CC1CC1)N[C@@H]1C[C@@H]2O[C@H](CO)CC[C@@H]2O[C@@H]1CCc1ccc(C#Cc2ccccc2)cc1`, the inhibition is -44% (inactive).
